How the values were obtained:
Test in all cases: DAPPL (digital affinity profiling via proximity ligation, sequencing); 10 mM Tris-HCl pH 7.5, 50 mM NaCl, 1 mM DTT, 4% glycerol, room temperature, 30 min; GST-TFs on glutathione beads, 16-mer random dsDNA library, 0.1% formaldehyde crosslink after washing; high values mean tight binding
Conditions in all cases: protein: recombinant; tags: N-terminal GST; dsDNA, one strand shown
ERG = target: T1, ERG (Homo sapiens, UniProt P11308 1-479)
T1 sequence: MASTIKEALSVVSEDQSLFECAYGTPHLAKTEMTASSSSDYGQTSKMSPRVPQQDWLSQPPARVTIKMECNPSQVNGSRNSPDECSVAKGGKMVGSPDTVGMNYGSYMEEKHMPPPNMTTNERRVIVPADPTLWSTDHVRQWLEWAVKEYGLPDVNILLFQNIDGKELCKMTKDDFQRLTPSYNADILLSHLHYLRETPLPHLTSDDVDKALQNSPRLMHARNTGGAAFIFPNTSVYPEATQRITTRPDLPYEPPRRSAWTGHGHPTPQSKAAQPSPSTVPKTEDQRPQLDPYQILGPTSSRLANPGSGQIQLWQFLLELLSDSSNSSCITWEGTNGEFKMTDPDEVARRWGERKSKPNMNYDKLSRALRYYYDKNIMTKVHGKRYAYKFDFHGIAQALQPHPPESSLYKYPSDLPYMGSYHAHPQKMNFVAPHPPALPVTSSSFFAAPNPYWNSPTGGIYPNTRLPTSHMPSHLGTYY
Summary of the method: (§1)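 GST fusions of human transcription factors were expressed in yeast and captured with glutathione beads. Once given DNA barcodes and pooled alongside a tag-only sample, they were incubated for 30 min at room temperature with 200 nmole of a random double-stranded 16-mer DNA library in Tris/NaCl/DTT/glycerol buffer, then washed, crosslinked (0.1% formaldehyde), proximity-ligated, PCR-amplified and sequenced on an Illumina NextSeq500. The binding signal of each hexamer is its read frequency for a factor divided by its frequency for the tag-only sample.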

ELF1 = ELF1 (Homo sapiens, UniProt P32519 1-619)
Summary of the method: as §1

ETV5 = ETV5 (Homo sapiens, UniProt P41161 1-510)
Summary of the method: as §1

SPIC = target: T2, SPIC (Homo sapiens, UniProt Q8N5J4 1-248)
T2 sequence: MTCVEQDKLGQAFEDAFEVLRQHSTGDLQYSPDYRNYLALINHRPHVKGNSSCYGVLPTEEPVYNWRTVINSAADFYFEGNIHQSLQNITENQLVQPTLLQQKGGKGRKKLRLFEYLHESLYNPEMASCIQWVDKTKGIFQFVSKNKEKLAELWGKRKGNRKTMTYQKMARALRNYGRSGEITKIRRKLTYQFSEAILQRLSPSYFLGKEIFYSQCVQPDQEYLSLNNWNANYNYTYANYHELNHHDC
Summary of the method: as §1

ELF4 = ELF4 (Homo sapiens, UniProt Q99607 1-663)
Summary of the method: as §1

ELF3 = target: T3, ELF3 (Homo sapiens, UniProt P78545 1-371)
T3 sequence: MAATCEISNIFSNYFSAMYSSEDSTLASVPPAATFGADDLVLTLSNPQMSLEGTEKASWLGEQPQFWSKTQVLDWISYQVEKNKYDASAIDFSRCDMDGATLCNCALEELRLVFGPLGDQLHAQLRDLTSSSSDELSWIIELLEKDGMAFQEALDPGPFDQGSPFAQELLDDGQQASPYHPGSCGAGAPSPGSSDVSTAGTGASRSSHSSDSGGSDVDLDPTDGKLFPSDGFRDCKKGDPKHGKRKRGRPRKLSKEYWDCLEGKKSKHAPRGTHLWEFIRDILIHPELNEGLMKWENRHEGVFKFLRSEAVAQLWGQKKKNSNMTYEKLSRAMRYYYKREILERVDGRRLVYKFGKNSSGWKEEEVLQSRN
Summary of the method: as §1

ETV3L = target: T4, ETV3L (Homo sapiens, UniProt Q6ZN32 1-361)
T4 sequence: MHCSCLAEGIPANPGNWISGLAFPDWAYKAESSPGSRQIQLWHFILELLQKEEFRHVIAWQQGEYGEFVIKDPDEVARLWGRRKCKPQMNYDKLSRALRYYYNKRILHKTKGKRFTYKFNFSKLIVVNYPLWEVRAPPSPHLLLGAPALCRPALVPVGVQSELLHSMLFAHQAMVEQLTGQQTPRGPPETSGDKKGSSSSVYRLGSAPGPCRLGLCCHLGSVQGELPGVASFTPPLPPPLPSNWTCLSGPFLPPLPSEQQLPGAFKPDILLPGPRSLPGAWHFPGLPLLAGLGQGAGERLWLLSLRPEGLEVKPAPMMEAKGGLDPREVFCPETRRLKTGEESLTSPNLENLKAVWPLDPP
Summary of the method: as §1

ETV7 = target: T5, ETV7 (Homo sapiens, UniProt Q9Y603 1-341)
T5 sequence: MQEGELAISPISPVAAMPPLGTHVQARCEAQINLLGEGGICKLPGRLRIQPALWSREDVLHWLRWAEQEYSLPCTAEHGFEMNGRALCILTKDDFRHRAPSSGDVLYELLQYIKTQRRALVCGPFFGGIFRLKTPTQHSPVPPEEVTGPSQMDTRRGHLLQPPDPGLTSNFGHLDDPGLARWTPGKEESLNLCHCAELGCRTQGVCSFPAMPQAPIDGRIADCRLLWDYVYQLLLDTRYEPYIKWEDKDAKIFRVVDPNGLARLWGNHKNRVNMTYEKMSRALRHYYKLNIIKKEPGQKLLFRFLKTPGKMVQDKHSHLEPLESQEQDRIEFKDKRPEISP
Summary of the method: as §1

ETV6 = ETV6 (Homo sapiens, UniProt P41212 1-452)
Summary of the method: as §1

EHF = target: T6, EHF (Homo sapiens, UniProt Q9NZC4 1-300)
T6 sequence: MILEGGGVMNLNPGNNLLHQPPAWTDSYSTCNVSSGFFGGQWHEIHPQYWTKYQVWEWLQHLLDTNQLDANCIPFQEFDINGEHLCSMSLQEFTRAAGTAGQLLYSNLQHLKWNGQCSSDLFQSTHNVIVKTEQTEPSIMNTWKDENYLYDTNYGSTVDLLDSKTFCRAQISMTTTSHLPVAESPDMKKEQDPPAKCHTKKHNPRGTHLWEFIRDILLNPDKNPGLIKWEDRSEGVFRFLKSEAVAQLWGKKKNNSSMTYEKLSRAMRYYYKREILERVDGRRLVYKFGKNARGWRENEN
Summary of the method: as §1

SPIB = SPIB (Homo sapiens, UniProt Q01892 1-262)
Summary of the method: as §1

ETV1 = ETV1 (Homo sapiens, UniProt P50549 1-477)
Summary of the method: as §1

ETS2 = target: T7, ETS2 (Homo sapiens, UniProt P15036 1-469)
T7 sequence: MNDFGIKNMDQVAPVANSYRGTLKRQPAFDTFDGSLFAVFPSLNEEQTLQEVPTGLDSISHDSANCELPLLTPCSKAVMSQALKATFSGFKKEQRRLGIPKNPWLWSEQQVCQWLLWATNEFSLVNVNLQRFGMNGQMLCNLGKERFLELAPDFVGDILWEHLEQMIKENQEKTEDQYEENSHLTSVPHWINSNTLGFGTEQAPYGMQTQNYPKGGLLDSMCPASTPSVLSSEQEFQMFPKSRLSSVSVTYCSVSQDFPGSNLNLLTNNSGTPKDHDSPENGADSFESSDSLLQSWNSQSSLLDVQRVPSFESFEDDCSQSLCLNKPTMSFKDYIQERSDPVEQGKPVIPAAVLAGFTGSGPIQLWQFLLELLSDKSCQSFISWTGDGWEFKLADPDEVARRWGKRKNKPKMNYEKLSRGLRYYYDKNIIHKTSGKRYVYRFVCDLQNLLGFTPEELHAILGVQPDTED
Summary of the method: as §1

ETV3 = target: T8, ETV3 (Homo sapiens, UniProt P41162-2 1-143)
T8 sequence: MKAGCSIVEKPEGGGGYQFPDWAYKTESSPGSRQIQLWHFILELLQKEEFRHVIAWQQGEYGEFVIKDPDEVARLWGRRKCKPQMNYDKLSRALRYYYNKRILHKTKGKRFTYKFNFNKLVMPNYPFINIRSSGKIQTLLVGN
Summary of the method: as §1

Chain of ELF1 (P32519 whole entry): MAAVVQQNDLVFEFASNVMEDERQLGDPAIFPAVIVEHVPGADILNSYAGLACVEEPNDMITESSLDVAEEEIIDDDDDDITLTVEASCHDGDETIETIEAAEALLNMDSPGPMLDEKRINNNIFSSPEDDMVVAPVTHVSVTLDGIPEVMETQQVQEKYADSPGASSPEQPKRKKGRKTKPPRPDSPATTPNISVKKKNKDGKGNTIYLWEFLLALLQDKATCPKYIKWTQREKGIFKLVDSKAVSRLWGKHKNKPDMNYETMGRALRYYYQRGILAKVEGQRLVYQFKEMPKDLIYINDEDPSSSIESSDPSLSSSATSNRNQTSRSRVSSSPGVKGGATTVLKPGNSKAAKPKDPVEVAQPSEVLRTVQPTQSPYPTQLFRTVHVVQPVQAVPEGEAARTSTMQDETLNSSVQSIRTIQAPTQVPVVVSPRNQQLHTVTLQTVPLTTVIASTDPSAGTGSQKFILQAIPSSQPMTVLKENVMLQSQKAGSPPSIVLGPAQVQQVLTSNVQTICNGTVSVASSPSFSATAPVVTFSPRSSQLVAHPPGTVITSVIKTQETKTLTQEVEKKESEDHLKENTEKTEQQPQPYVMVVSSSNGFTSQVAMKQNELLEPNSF
Chain of ETV5 (P41161 whole entry): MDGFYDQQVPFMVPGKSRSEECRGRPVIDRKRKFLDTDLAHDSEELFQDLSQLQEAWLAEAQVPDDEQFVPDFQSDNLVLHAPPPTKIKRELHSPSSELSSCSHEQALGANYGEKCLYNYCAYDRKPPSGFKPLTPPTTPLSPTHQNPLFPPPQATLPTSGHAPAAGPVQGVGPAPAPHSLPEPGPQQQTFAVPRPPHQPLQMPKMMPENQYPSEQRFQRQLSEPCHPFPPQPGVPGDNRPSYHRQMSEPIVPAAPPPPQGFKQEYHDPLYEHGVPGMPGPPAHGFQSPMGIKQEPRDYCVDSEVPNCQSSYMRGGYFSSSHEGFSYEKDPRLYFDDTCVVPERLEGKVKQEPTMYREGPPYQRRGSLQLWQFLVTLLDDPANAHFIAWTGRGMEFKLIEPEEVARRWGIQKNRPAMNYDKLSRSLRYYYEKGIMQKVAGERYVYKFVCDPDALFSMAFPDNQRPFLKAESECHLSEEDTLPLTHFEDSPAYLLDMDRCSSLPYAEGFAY
Chain of ELF4 (Q99607 whole entry): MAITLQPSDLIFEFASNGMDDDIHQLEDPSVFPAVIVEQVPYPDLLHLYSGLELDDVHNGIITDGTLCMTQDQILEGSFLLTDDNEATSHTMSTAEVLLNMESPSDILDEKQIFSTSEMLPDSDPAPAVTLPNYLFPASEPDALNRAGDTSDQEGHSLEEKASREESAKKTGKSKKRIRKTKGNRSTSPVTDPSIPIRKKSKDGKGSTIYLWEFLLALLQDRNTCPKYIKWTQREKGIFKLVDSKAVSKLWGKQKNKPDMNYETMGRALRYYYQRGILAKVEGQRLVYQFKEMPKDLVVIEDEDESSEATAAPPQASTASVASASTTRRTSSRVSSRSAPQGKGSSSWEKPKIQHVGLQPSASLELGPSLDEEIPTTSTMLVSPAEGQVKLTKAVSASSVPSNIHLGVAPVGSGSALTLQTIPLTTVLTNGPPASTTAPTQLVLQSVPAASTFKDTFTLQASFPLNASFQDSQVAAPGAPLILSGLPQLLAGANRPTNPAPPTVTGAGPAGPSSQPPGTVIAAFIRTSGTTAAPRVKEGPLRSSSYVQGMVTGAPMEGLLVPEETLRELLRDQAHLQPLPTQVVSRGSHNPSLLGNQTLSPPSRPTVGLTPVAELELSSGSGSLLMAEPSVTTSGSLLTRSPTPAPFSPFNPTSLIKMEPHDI
Chain of ETV6 (P41212 whole entry): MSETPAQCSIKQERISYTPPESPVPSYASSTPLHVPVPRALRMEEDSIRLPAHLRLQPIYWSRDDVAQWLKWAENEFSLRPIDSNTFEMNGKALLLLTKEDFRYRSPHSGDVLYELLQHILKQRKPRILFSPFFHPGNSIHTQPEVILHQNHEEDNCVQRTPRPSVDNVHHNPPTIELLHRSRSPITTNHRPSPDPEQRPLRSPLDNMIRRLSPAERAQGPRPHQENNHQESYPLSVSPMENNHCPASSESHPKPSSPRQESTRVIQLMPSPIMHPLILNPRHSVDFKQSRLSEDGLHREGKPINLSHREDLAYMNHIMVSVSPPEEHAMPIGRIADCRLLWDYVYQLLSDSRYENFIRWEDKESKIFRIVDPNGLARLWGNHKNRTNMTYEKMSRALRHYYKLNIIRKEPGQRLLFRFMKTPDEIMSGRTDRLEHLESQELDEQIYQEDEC
Chain of SPIB (Q01892 whole entry): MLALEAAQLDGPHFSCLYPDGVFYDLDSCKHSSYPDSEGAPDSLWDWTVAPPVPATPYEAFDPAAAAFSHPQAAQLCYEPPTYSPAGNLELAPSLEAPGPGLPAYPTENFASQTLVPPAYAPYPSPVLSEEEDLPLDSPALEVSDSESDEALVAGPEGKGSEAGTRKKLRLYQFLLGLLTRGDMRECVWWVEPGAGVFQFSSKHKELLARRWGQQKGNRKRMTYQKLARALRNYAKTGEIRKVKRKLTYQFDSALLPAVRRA
Chain of ETV1 (P50549 whole entry): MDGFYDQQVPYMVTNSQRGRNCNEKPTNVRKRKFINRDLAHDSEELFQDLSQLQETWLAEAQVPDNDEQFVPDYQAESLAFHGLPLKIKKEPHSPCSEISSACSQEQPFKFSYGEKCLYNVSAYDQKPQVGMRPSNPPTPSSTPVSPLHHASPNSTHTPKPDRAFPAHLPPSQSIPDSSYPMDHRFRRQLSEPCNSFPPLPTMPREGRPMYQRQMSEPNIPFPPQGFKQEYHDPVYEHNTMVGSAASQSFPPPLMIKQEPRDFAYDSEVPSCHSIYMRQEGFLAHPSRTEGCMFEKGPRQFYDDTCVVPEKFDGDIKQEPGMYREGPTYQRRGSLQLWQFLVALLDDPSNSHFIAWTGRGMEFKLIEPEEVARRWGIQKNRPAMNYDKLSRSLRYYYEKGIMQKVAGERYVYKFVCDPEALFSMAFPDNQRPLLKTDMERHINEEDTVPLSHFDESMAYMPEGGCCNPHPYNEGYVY

Sequence | binding signal (ERG) | binding signal (ELF1) | binding signal (ETV5) | binding signal (SPIC) | binding signal (ELF4) | binding signal (ELF3) | binding signal (ETV3L) | binding signal (ETV7) | binding signal (ETV6) | binding signal (EHF) | binding signal (SPIB) | binding signal (ETV1) | binding signal (ETS2) | binding signal (ETV3)
ACTCAG | 1.06 fold enrichment (6-mer frequency, TF over GST control) | 1.07 fold enrichment (6-mer frequency, TF over GST control) | 1.03 fold enrichment (6-mer frequency, TF over GST control) | 1.11 fold enrichment (6-mer frequency, TF over GST control) | 1.08 fold enrichment (6-mer frequency, TF over GST control) | 1.02 fold enrichment (6-mer frequency, TF over GST control) | 1.01 fold enrichment (6-mer frequency, TF over GST control) | 1.05 fold enrichment (6-mer frequency, TF over GST control) | 1.05 fold enrichment (6-mer frequency, TF over GST control) |  |  |  |  | 
GAACTG | 1.06 fold enrichment (6-mer frequency, TF over GST control) | 1.02 fold enrichment (6-mer frequency, TF over GST control) | 1.05 fold enrichment (6-mer frequency, TF over GST control) | 1.26 fold enrichment (6-mer frequency, TF over GST control) | 1.02 fold enrichment (6-mer frequency, TF over GST control) |  |  |  |  | 1.01 fold enrichment (6-mer frequency, TF over GST control) | 1.01 fold enrichment (6-mer frequency, TF over GST control) | 1.05 fold enrichment (6-mer frequency, TF over GST control) | 1.02 fold enrichment (6-mer frequency, TF over GST control) | 1.09 fold enrichment (6-mer frequency, TF over GST control)

Reference: paper PMC7862700, “An all-to-all approach to the identification of sequence-specific readers for epigenetic DNA modifications on cytosine”
